# Reference: ChEMBL document CHEMBL2218924, “A broad activity screen in support of a chemogenomic map for kinase signalling research and drug discovery” (Biochem J, 2013)
# Assays:
# [1] = molecular target: Death-associated protein kinase 1 (Homo sapiens) (UniProt P53355); conditions: at 10 µM
# [2] = molecular target: Death-associated protein kinase 2 (Homo sapiens) (UniProt Q9UIK4); conditions: at 1 µM
# [3] = molecular target: Death-associated protein kinase 2 (Homo sapiens) (UniProt Q9UIK4); conditions: at 10 µM
# [4] = molecular target: T1, Serine/threonine-protein kinase DCLK2 (Homo sapiens) (UniProt Q8N568); conditions: at 1 µM
# T1 sequence (whole entry): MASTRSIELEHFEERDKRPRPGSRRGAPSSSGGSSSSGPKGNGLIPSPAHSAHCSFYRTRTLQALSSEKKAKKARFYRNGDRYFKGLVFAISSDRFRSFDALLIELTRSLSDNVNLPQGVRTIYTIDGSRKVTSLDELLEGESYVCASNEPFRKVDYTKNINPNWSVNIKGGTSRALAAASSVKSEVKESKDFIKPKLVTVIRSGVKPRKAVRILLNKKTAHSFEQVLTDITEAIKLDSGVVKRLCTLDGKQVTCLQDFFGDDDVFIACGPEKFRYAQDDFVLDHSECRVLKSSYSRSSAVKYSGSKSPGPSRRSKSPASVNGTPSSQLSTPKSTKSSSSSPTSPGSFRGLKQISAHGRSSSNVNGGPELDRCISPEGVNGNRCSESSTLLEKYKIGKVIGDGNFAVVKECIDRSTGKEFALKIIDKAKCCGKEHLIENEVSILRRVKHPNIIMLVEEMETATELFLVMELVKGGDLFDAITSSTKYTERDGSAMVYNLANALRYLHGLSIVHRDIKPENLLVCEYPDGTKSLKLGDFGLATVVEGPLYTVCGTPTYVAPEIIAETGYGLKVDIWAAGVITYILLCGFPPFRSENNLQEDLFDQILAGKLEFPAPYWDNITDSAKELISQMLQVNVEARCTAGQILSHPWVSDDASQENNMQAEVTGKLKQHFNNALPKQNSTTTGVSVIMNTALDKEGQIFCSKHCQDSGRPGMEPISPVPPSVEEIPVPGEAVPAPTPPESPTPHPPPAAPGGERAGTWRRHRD
# [5] = molecular target: T1, Serine/threonine-protein kinase DCLK2 (Homo sapiens); conditions: at 10 µM
# [6] = molecular target: T2, Discoidin domain-containing receptor 2 (Homo sapiens) (UniProt Q16832); conditions: at 1 µM
# T2 sequence (whole entry): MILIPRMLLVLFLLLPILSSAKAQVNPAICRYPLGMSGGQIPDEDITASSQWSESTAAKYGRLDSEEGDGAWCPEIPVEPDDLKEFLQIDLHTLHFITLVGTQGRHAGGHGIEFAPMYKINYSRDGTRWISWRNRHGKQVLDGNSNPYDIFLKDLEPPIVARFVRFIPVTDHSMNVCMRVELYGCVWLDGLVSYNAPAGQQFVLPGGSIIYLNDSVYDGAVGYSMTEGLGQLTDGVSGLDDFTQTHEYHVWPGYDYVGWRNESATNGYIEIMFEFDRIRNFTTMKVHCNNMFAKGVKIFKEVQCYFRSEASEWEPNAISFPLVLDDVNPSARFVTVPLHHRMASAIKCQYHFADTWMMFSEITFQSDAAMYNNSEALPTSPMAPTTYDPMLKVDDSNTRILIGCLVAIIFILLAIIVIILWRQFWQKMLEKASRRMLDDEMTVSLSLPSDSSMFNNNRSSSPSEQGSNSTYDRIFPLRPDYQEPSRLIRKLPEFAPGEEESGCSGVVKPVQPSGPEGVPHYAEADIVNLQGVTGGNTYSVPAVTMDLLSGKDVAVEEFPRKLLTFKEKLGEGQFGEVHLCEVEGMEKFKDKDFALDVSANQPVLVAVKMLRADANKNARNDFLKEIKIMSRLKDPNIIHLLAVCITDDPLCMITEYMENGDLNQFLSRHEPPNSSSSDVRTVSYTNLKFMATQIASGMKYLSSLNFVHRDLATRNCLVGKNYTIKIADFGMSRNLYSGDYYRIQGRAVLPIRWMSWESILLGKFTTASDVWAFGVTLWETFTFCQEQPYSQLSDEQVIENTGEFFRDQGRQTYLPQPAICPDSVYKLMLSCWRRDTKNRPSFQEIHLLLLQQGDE
# [7] = molecular target: T2, Discoidin domain-containing receptor 2 (Homo sapiens); conditions: at 10 µM
# [8] = molecular target: T3, Myotonin-protein kinase (Homo sapiens) (UniProt Q09013); conditions: at 1 µM
# T3 sequence (whole entry): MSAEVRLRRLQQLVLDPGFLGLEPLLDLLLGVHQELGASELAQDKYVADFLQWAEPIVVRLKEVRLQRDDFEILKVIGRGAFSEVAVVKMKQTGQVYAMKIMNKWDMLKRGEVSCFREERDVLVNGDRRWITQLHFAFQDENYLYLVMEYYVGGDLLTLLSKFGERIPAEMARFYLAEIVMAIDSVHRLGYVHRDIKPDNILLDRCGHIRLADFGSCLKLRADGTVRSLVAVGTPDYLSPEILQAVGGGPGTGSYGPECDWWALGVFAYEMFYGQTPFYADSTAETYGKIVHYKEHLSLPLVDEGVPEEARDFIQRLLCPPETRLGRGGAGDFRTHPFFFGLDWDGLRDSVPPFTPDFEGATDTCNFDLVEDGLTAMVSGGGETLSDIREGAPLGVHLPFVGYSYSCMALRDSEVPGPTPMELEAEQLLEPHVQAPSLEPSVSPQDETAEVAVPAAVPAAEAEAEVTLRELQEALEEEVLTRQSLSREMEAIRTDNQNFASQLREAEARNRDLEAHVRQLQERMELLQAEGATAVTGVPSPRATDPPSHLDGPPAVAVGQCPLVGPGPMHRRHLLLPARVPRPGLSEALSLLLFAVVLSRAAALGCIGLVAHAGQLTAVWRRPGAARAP
# [9] = molecular target: T3, Myotonin-protein kinase (Homo sapiens); conditions: at 10 µM
# [10] = molecular target: T4, Serine/threonine-protein kinase 17A (Homo sapiens) (UniProt Q9UEE5); conditions: at 1 µM
# T4 sequence (whole entry): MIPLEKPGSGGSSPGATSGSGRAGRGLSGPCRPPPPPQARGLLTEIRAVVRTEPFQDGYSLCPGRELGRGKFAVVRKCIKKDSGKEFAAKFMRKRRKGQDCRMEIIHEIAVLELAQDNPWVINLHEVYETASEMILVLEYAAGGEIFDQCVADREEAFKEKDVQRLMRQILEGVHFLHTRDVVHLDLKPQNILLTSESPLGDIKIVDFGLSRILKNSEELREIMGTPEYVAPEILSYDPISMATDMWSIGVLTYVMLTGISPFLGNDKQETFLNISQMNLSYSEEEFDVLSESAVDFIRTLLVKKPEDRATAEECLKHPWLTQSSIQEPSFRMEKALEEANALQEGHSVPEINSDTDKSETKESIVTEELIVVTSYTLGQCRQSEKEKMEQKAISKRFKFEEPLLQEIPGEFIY
# [11] = molecular target: T4, Serine/threonine-protein kinase 17A (Homo sapiens); conditions: at 10 µM
# [12] = molecular target: T5, Dual specificity tyrosine-phosphorylation-regulated kinase 2 (Homo sapiens) (UniProt Q92630); conditions: at 1 µM
# T5 sequence (whole entry): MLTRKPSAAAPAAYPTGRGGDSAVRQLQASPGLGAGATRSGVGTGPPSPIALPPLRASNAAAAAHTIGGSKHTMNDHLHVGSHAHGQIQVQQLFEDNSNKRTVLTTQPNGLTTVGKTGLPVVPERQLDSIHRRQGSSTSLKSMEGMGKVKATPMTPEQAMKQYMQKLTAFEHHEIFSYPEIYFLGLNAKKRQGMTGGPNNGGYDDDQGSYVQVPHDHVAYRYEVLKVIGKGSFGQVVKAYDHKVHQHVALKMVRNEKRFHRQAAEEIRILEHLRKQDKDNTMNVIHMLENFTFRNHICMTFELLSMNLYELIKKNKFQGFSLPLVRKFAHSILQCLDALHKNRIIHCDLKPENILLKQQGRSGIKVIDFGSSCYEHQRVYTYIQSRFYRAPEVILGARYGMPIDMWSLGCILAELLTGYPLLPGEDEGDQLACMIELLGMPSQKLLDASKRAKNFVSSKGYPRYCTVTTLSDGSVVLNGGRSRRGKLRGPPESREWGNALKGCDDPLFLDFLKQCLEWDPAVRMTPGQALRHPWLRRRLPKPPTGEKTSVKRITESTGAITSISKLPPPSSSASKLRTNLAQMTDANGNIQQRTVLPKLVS
# [13] = molecular target: T5, Dual specificity tyrosine-phosphorylation-regulated kinase 2 (Homo sapiens); conditions: at 10 µM
# [14] = molecular target: T6, Ephrin type-A receptor 1 (Homo sapiens) (UniProt P21709); conditions: at 1 µM
# T6 sequence (whole entry): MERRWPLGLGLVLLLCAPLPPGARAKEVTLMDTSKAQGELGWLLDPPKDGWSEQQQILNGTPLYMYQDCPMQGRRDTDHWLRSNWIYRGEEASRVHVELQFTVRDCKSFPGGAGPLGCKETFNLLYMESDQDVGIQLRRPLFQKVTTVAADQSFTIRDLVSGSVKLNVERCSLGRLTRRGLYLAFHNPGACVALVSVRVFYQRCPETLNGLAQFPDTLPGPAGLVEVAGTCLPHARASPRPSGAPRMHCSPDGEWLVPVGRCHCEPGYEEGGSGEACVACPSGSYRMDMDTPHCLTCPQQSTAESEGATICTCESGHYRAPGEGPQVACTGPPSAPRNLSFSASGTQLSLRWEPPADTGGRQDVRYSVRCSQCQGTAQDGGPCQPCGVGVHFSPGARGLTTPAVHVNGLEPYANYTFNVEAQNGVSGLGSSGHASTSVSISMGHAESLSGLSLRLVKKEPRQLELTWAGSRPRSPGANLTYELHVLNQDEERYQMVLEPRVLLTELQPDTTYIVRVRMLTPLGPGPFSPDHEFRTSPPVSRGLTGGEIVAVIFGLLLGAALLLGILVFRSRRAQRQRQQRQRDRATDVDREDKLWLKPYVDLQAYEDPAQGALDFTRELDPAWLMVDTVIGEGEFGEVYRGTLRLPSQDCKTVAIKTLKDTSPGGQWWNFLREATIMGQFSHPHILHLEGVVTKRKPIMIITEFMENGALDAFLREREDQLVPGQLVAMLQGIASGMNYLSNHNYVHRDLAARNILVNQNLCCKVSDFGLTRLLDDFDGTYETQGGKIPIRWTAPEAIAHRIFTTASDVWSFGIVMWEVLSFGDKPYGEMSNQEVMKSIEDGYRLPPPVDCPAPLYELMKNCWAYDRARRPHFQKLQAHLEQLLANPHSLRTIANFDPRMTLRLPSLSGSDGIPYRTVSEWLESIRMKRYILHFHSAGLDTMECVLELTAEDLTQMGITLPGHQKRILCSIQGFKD
# [15] = molecular target: T6, Ephrin type-A receptor 1 (Homo sapiens); conditions: at 10 µM
# [16] = molecular target: Ephrin type-A receptor 2 (Homo sapiens) (UniProt P29317); conditions: at 1 µM
# [17] = molecular target: Ephrin type-A receptor 2 (Homo sapiens) (UniProt P29317); conditions: at 10 µM
# [18] = molecular target: T7, Ephrin type-A receptor 3 (Homo sapiens) (UniProt P29320); conditions: at 1 µM
# T7 sequence (whole entry): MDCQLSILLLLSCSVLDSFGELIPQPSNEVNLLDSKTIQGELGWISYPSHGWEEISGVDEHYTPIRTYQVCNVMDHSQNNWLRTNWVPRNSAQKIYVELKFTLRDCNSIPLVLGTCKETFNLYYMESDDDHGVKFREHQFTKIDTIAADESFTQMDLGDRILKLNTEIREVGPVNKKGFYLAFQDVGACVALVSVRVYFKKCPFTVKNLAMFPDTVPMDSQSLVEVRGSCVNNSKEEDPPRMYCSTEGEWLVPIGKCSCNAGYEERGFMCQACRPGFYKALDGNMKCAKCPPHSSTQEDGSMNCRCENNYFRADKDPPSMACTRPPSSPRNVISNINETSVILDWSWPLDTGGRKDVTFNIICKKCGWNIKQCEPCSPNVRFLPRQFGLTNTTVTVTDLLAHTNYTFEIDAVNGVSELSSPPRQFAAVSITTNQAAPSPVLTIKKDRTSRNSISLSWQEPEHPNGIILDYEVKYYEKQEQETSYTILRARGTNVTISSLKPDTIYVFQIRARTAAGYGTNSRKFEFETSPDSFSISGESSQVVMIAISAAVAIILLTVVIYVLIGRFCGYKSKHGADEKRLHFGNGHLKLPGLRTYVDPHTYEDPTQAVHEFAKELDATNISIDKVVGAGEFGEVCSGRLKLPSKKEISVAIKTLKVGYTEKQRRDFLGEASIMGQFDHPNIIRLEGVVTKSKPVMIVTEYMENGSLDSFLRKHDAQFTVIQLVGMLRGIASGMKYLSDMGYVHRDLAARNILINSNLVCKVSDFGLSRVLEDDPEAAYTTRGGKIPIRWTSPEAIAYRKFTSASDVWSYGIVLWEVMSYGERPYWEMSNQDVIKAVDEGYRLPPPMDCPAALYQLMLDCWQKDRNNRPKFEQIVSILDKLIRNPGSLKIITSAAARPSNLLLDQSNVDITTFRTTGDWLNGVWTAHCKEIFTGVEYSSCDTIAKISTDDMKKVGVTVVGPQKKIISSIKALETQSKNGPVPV
# Chain of Ephrin type-A receptor 2 (Homo sapiens) (P29317 whole entry): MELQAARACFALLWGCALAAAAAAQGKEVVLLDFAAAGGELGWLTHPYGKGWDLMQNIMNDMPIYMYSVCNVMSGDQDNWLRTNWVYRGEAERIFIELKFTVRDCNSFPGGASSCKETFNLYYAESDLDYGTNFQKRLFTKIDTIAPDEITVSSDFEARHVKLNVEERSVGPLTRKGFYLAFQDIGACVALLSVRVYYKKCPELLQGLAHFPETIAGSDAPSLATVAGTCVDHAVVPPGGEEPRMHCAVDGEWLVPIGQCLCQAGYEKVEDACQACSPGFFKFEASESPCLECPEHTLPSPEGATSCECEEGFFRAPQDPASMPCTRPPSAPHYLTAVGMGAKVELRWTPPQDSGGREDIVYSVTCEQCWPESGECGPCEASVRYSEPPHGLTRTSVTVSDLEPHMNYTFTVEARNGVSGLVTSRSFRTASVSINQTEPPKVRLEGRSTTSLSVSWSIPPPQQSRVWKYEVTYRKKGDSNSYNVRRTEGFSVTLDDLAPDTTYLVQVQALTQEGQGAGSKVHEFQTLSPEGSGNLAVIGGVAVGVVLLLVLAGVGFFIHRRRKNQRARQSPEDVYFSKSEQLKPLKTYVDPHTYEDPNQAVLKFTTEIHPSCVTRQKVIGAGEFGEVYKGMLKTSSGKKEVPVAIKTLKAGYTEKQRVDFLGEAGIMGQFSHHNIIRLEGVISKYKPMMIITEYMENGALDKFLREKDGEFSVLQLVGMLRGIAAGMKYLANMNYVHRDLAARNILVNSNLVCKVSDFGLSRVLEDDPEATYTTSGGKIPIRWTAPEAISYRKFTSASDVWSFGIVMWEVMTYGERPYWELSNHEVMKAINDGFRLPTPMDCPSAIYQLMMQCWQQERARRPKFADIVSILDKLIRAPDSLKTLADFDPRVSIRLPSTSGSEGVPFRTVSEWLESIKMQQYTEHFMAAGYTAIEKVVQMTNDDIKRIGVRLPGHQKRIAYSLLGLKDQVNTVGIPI
# Chain of Death-associated protein kinase 2 (Homo sapiens) (Q9UIK4 whole entry, looked up): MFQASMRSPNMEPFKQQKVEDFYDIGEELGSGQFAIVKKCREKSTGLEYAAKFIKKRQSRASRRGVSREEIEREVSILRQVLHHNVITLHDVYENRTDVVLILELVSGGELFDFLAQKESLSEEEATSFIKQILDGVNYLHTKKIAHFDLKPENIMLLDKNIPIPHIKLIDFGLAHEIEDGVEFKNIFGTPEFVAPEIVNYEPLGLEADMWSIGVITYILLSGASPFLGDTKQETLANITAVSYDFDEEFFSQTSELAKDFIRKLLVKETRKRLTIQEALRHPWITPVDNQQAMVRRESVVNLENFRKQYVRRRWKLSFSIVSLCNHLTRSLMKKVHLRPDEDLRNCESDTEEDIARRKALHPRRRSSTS
# Chain of Death-associated protein kinase 1 (Homo sapiens) (P53355 whole entry, looked up): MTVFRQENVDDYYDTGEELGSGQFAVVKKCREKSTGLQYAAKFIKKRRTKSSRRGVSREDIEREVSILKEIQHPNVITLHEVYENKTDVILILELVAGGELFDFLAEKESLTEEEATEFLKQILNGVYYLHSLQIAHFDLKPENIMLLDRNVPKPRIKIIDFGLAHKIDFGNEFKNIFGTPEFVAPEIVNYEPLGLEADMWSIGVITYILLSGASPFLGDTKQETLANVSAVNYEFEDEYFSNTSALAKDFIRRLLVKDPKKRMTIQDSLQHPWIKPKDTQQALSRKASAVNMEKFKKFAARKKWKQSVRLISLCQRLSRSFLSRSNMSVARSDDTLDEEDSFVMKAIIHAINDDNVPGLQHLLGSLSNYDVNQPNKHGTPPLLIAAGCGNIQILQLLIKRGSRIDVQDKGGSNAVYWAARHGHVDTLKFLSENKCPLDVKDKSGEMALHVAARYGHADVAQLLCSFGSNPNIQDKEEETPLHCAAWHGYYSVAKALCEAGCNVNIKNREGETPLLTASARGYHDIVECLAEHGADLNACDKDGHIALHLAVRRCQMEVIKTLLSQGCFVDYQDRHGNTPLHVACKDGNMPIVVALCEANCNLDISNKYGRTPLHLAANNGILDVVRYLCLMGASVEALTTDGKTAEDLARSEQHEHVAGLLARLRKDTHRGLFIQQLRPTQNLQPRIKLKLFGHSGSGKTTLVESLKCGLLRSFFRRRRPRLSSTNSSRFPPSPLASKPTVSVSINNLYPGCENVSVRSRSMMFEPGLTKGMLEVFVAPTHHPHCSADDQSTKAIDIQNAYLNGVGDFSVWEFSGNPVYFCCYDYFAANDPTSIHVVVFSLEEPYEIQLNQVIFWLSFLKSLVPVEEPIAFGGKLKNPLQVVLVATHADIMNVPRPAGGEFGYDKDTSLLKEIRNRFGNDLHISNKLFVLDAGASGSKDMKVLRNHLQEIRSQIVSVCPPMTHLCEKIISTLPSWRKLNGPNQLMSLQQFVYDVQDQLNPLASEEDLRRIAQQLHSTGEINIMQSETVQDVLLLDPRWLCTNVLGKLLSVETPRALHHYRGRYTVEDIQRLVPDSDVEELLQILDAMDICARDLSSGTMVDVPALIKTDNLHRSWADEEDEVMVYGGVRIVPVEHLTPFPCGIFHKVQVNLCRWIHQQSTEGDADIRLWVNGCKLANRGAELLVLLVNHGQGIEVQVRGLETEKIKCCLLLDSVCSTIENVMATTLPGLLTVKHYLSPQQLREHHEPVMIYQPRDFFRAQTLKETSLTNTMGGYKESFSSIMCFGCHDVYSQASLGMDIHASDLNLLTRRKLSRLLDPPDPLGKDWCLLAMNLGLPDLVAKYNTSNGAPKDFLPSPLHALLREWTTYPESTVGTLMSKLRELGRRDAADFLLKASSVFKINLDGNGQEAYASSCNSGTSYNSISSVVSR
Structure (SMILES),residual activity [1] [%],residual activity [2] [%],residual activity [3] [%],residual activity [4] [%],residual activity [5] [%],residual activity [6] [%],residual activity [7] [%],residual activity [8] [%],residual activity [9] [%],residual activity [10] [%],residual activity [11] [%],residual activity [12] [%],residual activity [13] [%],residual activity [14] [%],residual activity [15] [%],residual activity [16] [%],residual activity [17] [%],residual activity [18] [%]
O=C1NC(=O)c2c1c1c3ccccc3[nH]c1c1[nH]c3cc(Br)ccc3c21,92,98,71,83,96,101,98,115,97,67,4,100,75,96,86,98,114,93
CN(C)CCCn1cc(C2=C(c3c[nH]c4ccccc34)C(=O)NC2=O)c2ccccc21,75,72,33,–,88,113,82,31,25,108,46,–,–,–,37,102,68,109
